Bioassay records (PubChem)
NPSR antag: neuropeptide S receptor (human) antagonism, cAMP; Q6W5P4; CHO-NPSR cells, cAMP TR-FRET, antagonist mode; Potency, µM (top dose mostly 38.3 µM), actives largely listed as inhibitors; hit rate 1% among 220,000; note: nearly all actives have a fitted effect of over 50% in size
B2AR arrestin: recruits beta-arrestin to the human beta2-adrenergic receptor | AID 492947 | P07550 | beta-arrestin recruitment to beta2AR, cell-based reporter | Potency, µM (top dose mostly 46.1 µM), most hits filed as activators | hit rate 0.02% among 330,000; note: nearly all actives have a fitted effect of over 65% in size
VP16 counter: inhibits Gal4-VP16 luciferase reporter, ROR gamma counter-screen; Drosophila S2 Gal4-VP16 UAS-luciferase, luminescence, 20 h; Potency, µM (doses to about 53.6 µM), actives largely listed as inhibitors; hit rate 3.5% among 310,000;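 note: Gal4-VP16 expression switched on by copper sulfate through the metallothionein promoter; nearly all actives have a fitted effect of over 50% in size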
RORgamma inh: inhibitors of mouse ROR gamma transcriptional activity | P51450 | Drosophila S2 Gal4-RORgamma UAS-luciferase reporter, 20 h | Potency, µM (doses to about 53.6 µM), most hits filed as inhibitors | hit rate 5.4% among 310,000; note: nearly all actives have a fitted effect of over 60% in size
Target sequence (P51450 whole entry, looked up, the tested form may be a part): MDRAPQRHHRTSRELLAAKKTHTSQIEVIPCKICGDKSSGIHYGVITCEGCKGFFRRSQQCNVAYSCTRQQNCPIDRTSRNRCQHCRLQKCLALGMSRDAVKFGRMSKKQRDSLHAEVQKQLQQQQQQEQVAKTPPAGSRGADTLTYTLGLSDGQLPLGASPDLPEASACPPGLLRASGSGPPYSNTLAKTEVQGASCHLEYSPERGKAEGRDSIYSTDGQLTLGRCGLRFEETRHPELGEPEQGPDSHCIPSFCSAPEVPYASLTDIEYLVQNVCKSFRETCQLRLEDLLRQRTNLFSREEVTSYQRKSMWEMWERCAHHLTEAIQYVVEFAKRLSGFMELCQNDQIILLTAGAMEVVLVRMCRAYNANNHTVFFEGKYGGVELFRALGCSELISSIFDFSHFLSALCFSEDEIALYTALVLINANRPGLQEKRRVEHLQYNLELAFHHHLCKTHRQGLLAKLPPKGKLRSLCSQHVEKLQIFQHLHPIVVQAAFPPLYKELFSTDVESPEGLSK
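Using a luciferase readout, inhibitors were identified by reduced reporter activity in Drosophila cells coexpressing a copper-inducible Gal4–ROR gamma fusion and UAS-driven Photinus luciferase, incubated 20 hr after 700 uM copper sulfate.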
A number is an active result; - = inactive; ? = inconclusive; . = no result shown; [ ] = remark or other dose. Compounds with a hit are over-represented: about 5.7% of the library has one in this group of screens. Calls come from the whole dose curve; as a rule, active = well fitted curve in the direction sought with a large enough effect; inconclusive = small, poorly fitted or top-dose-only effect, or another doubt; inactive = no such curve, though single readings can be large; an effect the other way counts as inactive or inconclusive.

SMILES | NPSR antag | B2AR arrestin | VP16 counter | RORgamma inh
CCn1cc(CNC(=O)c2ccc(OC3CCN(Cc4ccccn4)CC3)cc2)cn1 | . | - | - | ?
CC1CCCCN1S(=O)(=O)c1ccc(NC(=O)c2cccc(-n3cnnn3)c2)cc1 (stereo not given) | -[7.67 µM] | - | - | -[10 µM]
COc1ccc2c(c1)N(C)C(=O)CC(c1ccccc1)=N2 | - | - | - | -
COc1ccc2ccccc2c1C1CC(=O)N2CN(Cc3ccco3)CSC2=C1C#N (stereo not given) | - | - | ? | 10µM
Cc1cccnc1NC(=O)c1ccco1 | . | - | . | .
Cc1ccc(/C=C/C(=O)c2ccc(C)cc2)cc1 | - | - | - | -
O=C(CN1C(=O)C(=O)N(Cc2ccco2)C1=O)Nc1ccccc1 | . | - | . | .
Cc1cc(Br)c(OCc2ccc(C(=O)N/N=C3\CC4CC=CC34)cc2)c(Br)c1 (stereo not given) | - | - | ? | 7.9µM
Cc1cccc(-c2nc3c(c(=O)c4ccccc4n3C)c(=O)n2-c2ccccc2)c1 | - | - | - | -
COCC(=O)OCC(=O)c1cc(C)n(-c2ccc(Br)cc2)c1C | - | - | - | -
Cc1nn(-c2ccccc2)c(Cl)c1CN(C(=O)CCl)c1cccc2ccccc12 | ? | - | ? | 14µM
CC(C)c1ccc(Cn2ccc3c4c(N)nc(NC5CC5)nc4ccc32)cc1 | . | . | ? | 16µM
COc1cccc(/C=N/NC(=O)CCc2c(C)n[nH]c2C)c1O | -[7.67 µM] | - | 3.2µM | 1.4µM
Oc1ccc(Br)cc1-c1cc(-c2ccco2)[nH]n1 | ? | - | 15.8µM | 12.6µM
CCCNC(=O)OC[C@@H]1O[C@H](CCO/N=C\[C@@H](OC)[C@H](C)/C=C\CC(=O)OC)C=C[C@@H]1Oc1ccc(OC)cc1 | . | . | -[10 µM] | -[10 µM]
CCN1Cc2cc(OC)ccc2-c2ccccc2S1(=O)=O | . | - | . | .
COc1ccc(C(=O)Nc2cccc(NC(=O)c3cccs3)c2)cc1OC | . | - | - | -
CC1CCc2c(nc3sc4c(c3c2N)CCCC4)C1 (stereo not given) | - | - | ? | 13µM
COCCCNC(=S)N(Cc1ccccc1)Cc1nc2ccccc2c(=O)[nH]1 | - | - | ? | 15.8µM
CCc1cccc(NC(=S)N(CCCN2CCOCC2)C(C)c2cc3cccc(OC)c3o2)c1 (stereo not given) | - | - | ? | 11.2µM
CN(C)CC(=O)Nc1nc(-c2ccccc2)cs1 | - | - | ? | 11µM
CCc1ccccc1NC(=S)/N=C(\N)Nc1nc(C)c2cc(C)ccc2n1 | - | - | 3.16µM | 2.82µM
Cc1ccc(C)c(OCCC(=O)OCC(=O)NCc2ccc(F)cc2)c1 | . | - | - | -
COc1ccc(/C=C2\CCC(C3CCCC3)C2=O)cc1 (stereo not given) | . | - | - | -
CC(C)(C)c1ccc(-c2n[nH]c(=S)n2Cc2ccccc2)cc1 | . | - | 7.1µM | 2.2µM
SMILES | NPSR antag | B2AR arrestin | VP16 counter | RORgamma inh
CCCCNC(=S)N(C)/N=C/c1ccc(F)cc1 | - | - | ? | 11µM
Cc1ccc(C(=O)N2CCN(c3ccc(NC(=S)NC(=O)Cc4ccccc4)cc3)CC2)cc1 | - | - | 8.9µM | 5.6µM
Cc1ccc(/C=C2/SC(=S)N(CCCC(=O)Nc3ccc(O)cc3)C2=O)cc1 | - | - | ? | 0.398µM
COc1ccc(/C=N/Nc2ccccn2)cc1O | - | - | - | -
CC1=Nc2ccccc2/C1=C/c1sc(=N)n(-c2nccs2)c1O | ? | - | 0.794µM | 0.631µM
COc1ccc(CCNc2ccc(N3C(=O)CC(C)C3=O)cc2[N+](=O)[O-])cc1OC (stereo not given) | - | - | 6.31µM | -
Cc1ccc(Cc2nc3ccccc3[nH]2)cc1 | . | - | - | -
Nn1c(SCc2cccc(Br)c2)nnc1-c1cccnc1 | - | - | - | -
COc1ccc2[nH]c3c(NCc4ccco4)ncnc3c2c1 | - | - | - | ?
COc1ccccc1NC(=S)NCCc1ccccc1 | - | - | ? | 6.31µM
Cc1cc(C)nc(/N=C(\NC(=O)C(C)(C)C)Nc2ccccc2)n1 | - | - | - | -
C=C(C(C)=O)C(O)c1ccco1 (stereo not given) | . | . | - | -
C/C(=N\NC(=O)c1ccc([N+](=O)[O-])c(C)c1)c1ccccc1Cl | - | - | ? | 7.9µM
Cc1ccc2nc(CCCc3nc4ccc(C)cc4[nH]3)[nH]c2c1 | . | - | - | -
Cc1ccccc1-c1nnc(-c2ccc(Br)cc2)o1 | - | - | 2.8µM | -
N#CC1=C(N)C(C#N)(C#N)C(c2ccncc2)C2CN(C(=O)OCc3ccccc3)CC=C12 (stereo not given) | 4µM | - | - | ?
CCOc1ccc(/C=N/NC(=O)c2nnn(-c3nonc3N)c2CN(C)C2CCCCC2)cc1 | . | - | - | -
CC(C)c1c(O)ccc2c1CCC1C(C)(C)CCC[C@@]21C (stereo not given in full) | . | . | 10µM | ?
Cc1cccnc1NC(=S)NC(=O)/C=C/c1ccccc1 | - | - | 6.3µM | 4.5µM
Cc1cc(N2CCCCCC2)n2nc(C)c(-c3ccccc3)c2n1 | . | - | - | ?
CCCCc1ccc(NC(=S)N2CCN(C(=O)OCC)CC2)cc1 | . | - | ? | 1.26µM
S=C(NCc1ccco1)Nc1ccccn1 | - | ? | 13µM | 1.8µM
C=CCC[C@H](Cc1ccc(F)cc1)C(=O)OC[C@H](C)NC(=O)[C@@H](CC=C)CC(=O)N[C@H](CO)Cc1ccccc1 | . | - | . | .
O=C1C=C(NCc2ccccc2)c2ccccc2C1=O | ? | - | ? | 16µM
Cc1cc(C)nc(SCC(=O)NN)n1 | - | - | - | 8.9µM
SMILES | NPSR antag | B2AR arrestin | VP16 counter | RORgamma inh
CCCN1CCC(=O)N(C(CSc2ccc(Br)cc2)c2ccccc2)CC1 (stereo not given) | . | . | - | -
COc1cccc(C2NC(c3cccc(OC)c3O)C(C)C(=O)C2C)c1O (stereo not given) | - | - | 4.5µM | 3.2µM
COc1cc(C(=O)NCC(=O)N/N=C/c2ccc(-c3cccc([N+](=O)[O-])c3)o2)cc(OC)c1OC | . | - | - | ?
CCOC(=O)N1CCN(C(=S)Nc2ccc(C)c(C)c2)CC1 | - | - | - | ?
O=C(N/N=C/c1sc(N2CCCCC2)nc1-c1cccs1)C1CC1 | - | - | ? | 7.1µM
N#Cc1ccc2[nH]c(CO)c(-c3ccccc3)c2c1 | . | - | - | -
S=C(NCC1CCCO1)Nc1cccc2ccccc12 (stereo not given) | - | - | ? | 7.1µM
Cc1ccnc(SC2CC(=O)N(c3ccc([N+](=O)[O-])cc3)C2=O)n1 (stereo not given) | . | - | ? | ?
CCOc1ccccc1CNC(=O)c1ccc(NC(=O)C2=C(C)OCCS2)cc1 | . | - | - | -
CC(C)c1ccccc1NC(=S)NC(C)c1ccccc1 (stereo not given) | - | - | ? | ?
COCCn1c(=S)[nH]c2cc(C(=O)N(CCO)Cc3ccccc3)ccc2c1=O | . | - | ? | 11.2µM
O=C(COc1cc(F)ccc1[N+](=O)[O-])NCCCc1ccccc1 | - | - | - | -
CCOc1ccc(C(C)NC(=S)NCc2ccc(F)cc2)cc1 (stereo not given) | . | - | 3.2µM | 3.5µM
CCCn1c(C)nc2cc(Cl)c(N3CCN(c4nc(-c5ccc(C)cc5)cs4)CC3)cc21 | . | - | ? | 4.5µM
